Measured values: PubChem BioAssay (NCI)
Where “and” joins values, the source holds several entries; their conditions need not be identical. Equal entries are not always repeated. Compounds without any hit were thinned out: in the full panel of roughly 83,000, 20% have a hit.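 The endpoint reported here, percent growth, reads 100 for growth as untreated, 0 for no net growth and -100 for all cells dead.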 Calls of active or inactive are those of the source. Rule for the calls: active = growth percent below 10; inactive = the rest.

Assays:
Experiment in all cases: NCI-60 one-dose screen, 48 h (100 = growth as untreated, 0 = no growth, -100 = all killed)
Conditions in all cases: 10 µM unless noted
[1] = system: SR leukemia
[2] = system: RPMI-8226 leukemia
[3] = system: OVCAR-8 ovarian
[4] = system: OVCAR-5 ovarian
[5] = system: OVCAR-4 ovarian
[6] = system: SK-OV-3 ovarian
[7] = system: IGROV1 ovarian
[8] = system: OVCAR-3 ovarian
[9] = system: HS 578T breast
[10] = system: NCI/ADR-RES ovarian
[11] = system: T-47D breast
[12] = system: BT-549 breast
[13] = system: MDA-MB-435 melanoma
[14] = system: SW-620 colon
[15] = system: MCF7 breast
[16] = system: HCT-116 colon
[17] = system: HCC-2998 colon
[18] = system: KM12 colon

Measured: growth

O=C1C=CC(=O)N1c1ccc2ccccc2c1
inactive: [1] 40.7% and 63.4% | [2] 105% and 81.3% | [3] 103% and 101% | [4] 96.6% and 97.9% | [5] 93.7% | [6] 107% and 99.7% | [7] 101% and 105% | [8] 69.7% and 93.9% | [9] 93.6% and 103% | [10] 99.7% and 104% | [11] 88.7% and 88.6% | [12] 114% and 103% | [13] 120% and 95.4% | [15] 95.4% and 106% | [16] 44.9% and 54.9% | [17] 100% and 106% | [18] 103% and 104%
19.4% (inactive) and -15.2% (active): [14]

Nc1ncnc2c1C(c1ccc([N+](=O)[O-])cc1)c1sc3c(F)cccc3c1O2 (configuration not stated)
inactive: [1] 94.3% | [2] 103% | [3] 102% | [4] 85.9% | [5] 99.8% | [6] 109% | [7] 85.6% | [8] 110% | [9] 89.2% | [10] 101% | [11] 71.7% | [12] 111% | [13] 101% | [14] 98.3% | [15] 21.9% | [16] 101% | [17] 115% | [18] 92.8%

CN(Cc1ccccc1)c1nc(Cl)c(C2CC(c3ccc(F)cc3)=NN2C=O)s1 (configuration not stated)
inactive: [1] 92.2% | [2] 82.5% | [3] 100% | [4] 99.8% | [5] 90.9% | [6] 113% | [7] 89.4% | [8] 100% | [9] 97.9% | [10] 90.2% | [11] 85.5% | [12] 113% | [13] 96.8% | [14] 101% | [15] 86.7% | [16] 86.9% | [17] 95.4% | [18] 93.2%

CC(=O)N1N=C(c2ccc(Nc3nc(Nc4ccc(F)cc4)nc(Nc4ccc(F)cc4)n3)cc2)CC1c1ccccc1 (configuration not stated)
inactive: [1] 23.3% | [2] 33.9% | [3] 83% | [4] 72.3% | [5] 95.3% | [6] 89.2% | [7] 117% | [8] 141% | [9] 94.8% | [10] 72.8% | [11] 56.2% | [12] 120% | [13] 105% | [14] 95.7% | [15] 66.2% | [16] 80.7% | [18] 89.1%

COc1cc(Nc2nc3ccccc3cc2C(=O)Nc2ccc(F)c(F)c2)cc(OC)c1OC
active: [10] 6.91% | [11] 9.25% | [16] 6.91%
inactive: [1] 29.6% | [2] 21.8% | [3] 15.5% | [4] 63.9% | [5] 23% | [6] 42.2% | [7] 30.8% | [8] 10.6% | [9] 61.2% | [12] 55.5% | [13] 19.7% | [14] 23% | [15] 12.8% | [17] 45.3% | [18] 20%

Cc1cc2nc(C(Cl)Cl)nc(-c3ccc(Cl)cc3)n2n1
active: [1] 9.87% | [2] -7.69% | [4] -0.203% | [5] -19.6% | [6] -6.97% | [7] 5.11% | [8] -26.6% | [9] -32% | [10] -6.58% | [13] -25.2% | [14] -36.6% | [15] 2.98% | [16] -2.01% | [18] -27.2%
inactive: [3] 12.8% | [11] 27.4% | [12] 52.5%

CC[C@H](C)[C@H](NC(=O)[C@@H](N)CCC(N)=O)C(=O)N[C@@H](Cc1ccc(O)cc1)C(=O)N[C@@H](CCCCN)C(=O)N[C@@H](CCCCN)C(=O)N[C@@H](Cc1ccc(O)cc1)C(=O)N[C@@H](CCCNC(=N)N)C(=O)N[C@H](C(=O)N[C@@H](Cc1c[nH]c2ccccc12)C(=O)N[C@@H](Cc1ccc(O)cc1)C(=O)N[C@@H](CCCNC(=N)N)C(=O)N[C@@H](CCCCN)C(=O)N[C@@H](C)C(=O)N[C@@H](Cc1c[nH]c2ccccc12)C(=O)N[C@@H](CCCCN)C(=O)N[C@H](C(=O)N[C@@H](CC(C)C)C(=O)NCC(=O)N[C@@H](CCCCN)C(=O)N[C@H](C(N)=O)C(C)C)C(C)C)[C@@H](C)O
inactive: [1] 37.8% | [2] 17.9% | [3] 13% | [4] 56.6% | [5] 73.5% | [6] 42.8% | [12] 16.3% | [13] 17.9% | [14] 47.2% | [16] 28.7% | [17] 87.5%
active: [7] -33.4% | [8] -1.52% | [9] -13% | [10] -2.5% | [11] -47% | [15] -68.3% | [18] -33%

COc1cc(C=O)ccc1Oc1ccc([N+](=O)[O-])cc1[N+](=O)[O-]
inactive: [1] 80.7% | [2] 89.5% | [3] 93.7% | [4] 109% | [5] 97% | [6] 96.4% | [7] 105% | [8] 107% | [9] 93.1% | [10] 99.6% | [11] 75.2% | [12] 98% | [13] 112% | [14] 91.7% | [15] 99.2% | [16] 94.9% | [17] 109% | [18] 105%
